We go through 10 molecules from PubChem BioAssay (NCI).

Assay [1] is described as follows: NCI Yeast Anticancer Drug Screen. Data for the rad50 strain (AID 155).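 Note: 0% = growth of vehicle-only cultures of the same strain.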 To be noted: S. cerevisiae rad50 strain growth inhibition, active compounds read high. Put shortly: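 Genetically altered yeast (DNA repair pathway); compound treatment; growth inhibition vs vehicle ctrl.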
The nature of assay [2]: NCI Yeast Anticancer Drug Screen. Data for the mec2-1 strain (AID 157). To be noted: S. cerevisiae mec2-1 strain, active compounds read high. A digest of the protocol: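 Vehicle-treated cultures served as reference for growth inhibition of compound-exposed mec2-1 yeast.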
Assay [3] can be described thus: NCI Yeast Anticancer Drug Screen. Data for the sgs1 mgt1 strain (AID 161).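 Note: 0% = growth of cultures given vehicle only.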 To be noted: S. cerevisiae sgs1 mgt1 strain, active compounds read high. Put shortly: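 Read-out: growth inhibition vs vehicle controls. Cells: mutant yeast strain deficient in DNA damage repair.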
Assay [4] can be described thus: NCI Yeast Anticancer Drug Screen. Data for the cln2 rad14 strain (AID 165).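 Note: 0% = growth equal to vehicle treated cultures.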 The conditions noted are these: S. cerevisiae cln2 rad14 strain, active compounds read high. Put shortly:
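Each compound was tested on cln2 rad14 yeast. Inhibition of growth was calculated against vehicle-exposed controls.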

Assay [5] in a line: NCI Yeast Anticancer Drug Screen. Data for the bub3 strain (AID 167). The conditions noted are these: S. cerevisiae bub3 mutant strain, active compounds read high. Put shortly:
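Yeast carrying a defined mutation is treated with each compound, and growth is compared with that of vehicle-exposed cells to give inhibition.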

Assay [6] in a line: NCI Yeast Anticancer Drug Screen. Data for the mlh1 rad18 strain (AID 175). The conditions noted are these: S. cerevisiae mlh1 rad18 strain growth inhibition, active compounds read high. Put shortly:
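Vehicle-treated cultures served as the reference for growth inhibition in a yeast strain carrying DNA damage repair alterations exposed to each compound.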

[7] abbreviates: at 5.0 µM (retest, dose inferred, filed as 0.5).
The mark [8] stands for this setting: at 50.0 µM (retest, dose inferred, filed as 5.0).

Structures are written as SMILES. Compounds without any hit were thinned out: in the full panel of roughly 79,000, 15% have a hit. Unmarked numbers belong to inactive results. The source made the active and inactive calls. Cut-off read from the data, not from the text of the source: active = growth inhibition above about 70%; inactive = the rest.

On to `C=CCOC(=O)C(O)C(CC)CCCCC` (stereo not given), for which the growth inhibition was 25% in assay [1] (setting [7]); 92% (active) in assay [1] (setting [8]); 52.9% in assay [1] (at 50.0 µM); 0% in assay [2] (setting [7]); 87% (active) in assay [2] (setting [8]); 46% in assay [2] (at 50.0 µM). The growth inhibition in assay [3] (setting [7]) was 9%; in assay [3] (setting [8]), 89% (active); in assay [3] (at 50.0 µM), 76.7% (active); in assay [4] (setting [7]) it was 10%; in assay [4] (setting [8]), 31%; in assay [4] (at 50.0 µM), 80.2% (active). The growth inhibition in assay [5] (setting [7]) was 16%; in assay [5] (setting [8]), 91% (active); in assay [5] (at 50.0 µM) it was 54.4%; in assay [6] (setting [7]) it was 17%; in assay [6] (setting [8]) it was 92% (active); in assay [6] (at 50.0 µM) it was -3.3%.

Turning to `CC(=O)NC1=C(Sc2ccc([N+](=O)[O-])cc2)C(=O)c2ccccc2C1=O`, the growth inhibition in assay [1] (setting [7]) was 96% (active); in assay [1] (setting [8]), 98% (active); in assay [1] (at 50.0 µM), 61.4%; in assay [2] (setting [7]), 98% (active); in assay [2] (setting [8]), 96% (active); in assay [2] (at 50.0 µM), 11.1%. The growth inhibition in assay [3] (setting [7]) was 98% (active); in assay [3] (setting [8]) it was 99% (active); in assay [3] (at 50.0 µM), 21.9%; in assay [4] (setting [7]) it was 46%; in assay [4] (setting [8]), 13%; in assay [4] (at 50.0 µM), -18.1%. For the same molecule, the growth inhibition in assay [5] (setting [7]) is 75% (active); in assay [5] (setting [8]), 5%; in assay [5] (at 50.0 µM), 62%; in assay [6] (setting [7]), 98% (active); in assay [6] (setting [8]), 99% (active); in assay [6] (at 50.0 µM), 51.5%.

For `O=S1(=O)c2ccccc2C(=NO)c2ccccc21`, the growth inhibition is -5% in assay [1] (setting [7]); -9% in assay [1] (setting [8]); -7.95% in assay [1] (at 50.0 µM); -3% in assay [2] (setting [7]); -26% in assay [2] (setting [8]); 13.2% in assay [2] (at 50.0 µM). Further, the growth inhibition is -7% in assay [3] (setting [7]); -21% in assay [3] (setting [8]); -15.4% in assay [3] (at 50.0 µM); 3% in assay [4] (setting [7]); 0% in assay [4] (setting [8]); 66% in assay [4] (at 50.0 µM). Also, the growth inhibition is -1% in assay [5] (setting [7]); -17% in assay [5] (setting [8]); 7.7% in assay [5] (at 50.0 µM); -3% in assay [6] (setting [7]); -21% in assay [6] (setting [8]); -3.55% in assay [6] (at 50.0 µM).

`CNCC(OB(c1ccccc1)c1ccccc1)c1ccccc1` (stereo not given): the growth inhibition is 4% in assay [1] (setting [7]); 99% (active) in assay [1] (setting [8]); -22.9% in assay [1] (at 50.0 µM); 12% in assay [2] (setting [7]); 99% (active) in assay [2] (setting [8]); -5.2% in assay [2] (at 50.0 µM). The growth inhibition in assay [3] (setting [7]) was 1%; in assay [3] (setting [8]) it was 95% (active); in assay [3] (at 50.0 µM) it was 61.7%; in assay [4] (setting [7]), 9%; in assay [4] (setting [8]), 99% (active); in assay [4] (at 50.0 µM) it was -26.6%. In addition, the growth inhibition is -7% in assay [5] (setting [7]); 99% (active) in assay [5] (setting [8]); 5.75% in assay [5] (at 50.0 µM); 0% in assay [6] (setting [7]); 99% (active) in assay [6] (setting [8]); 44.1% in assay [6] (at 50.0 µM).

On to `CCCCc1c2c(nc3c1CCCC3O)/C(=C/c1ccccc1)CCC2` (stereo not given), for which the growth inhibition in assay [1] (setting [7]) is 0%; in assay [1] (setting [8]), 42%; in assay [1] (at 50.0 µM), 50.8%; in assay [2] (setting [7]), 0%; in assay [2] (setting [8]), 47%; in assay [2] (at 50.0 µM), 53.9%. Moreover, the growth inhibition in assay [3] (setting [7]) is -2%; in assay [3] (setting [8]), 67%; in assay [3] (at 50.0 µM), 49.9%; in assay [4] (setting [7]) it was -3%; in assay [4] (setting [8]), 30%; in assay [4] (at 50.0 µM) it was 59.9%. Further, the growth inhibition is 3% in assay [5] (setting [7]); 89% (active) in assay [5] (setting [8]); 83.7% (active) in assay [5] (at 50.0 µM); 1% in assay [6] (setting [7]); 71% (active) in assay [6] (setting [8]); 80.3% (active) in assay [6] (at 50.0 µM).

For `CCCCCCCCCCCCOP(=O)(N1CC1(C)C)N1CC1(C)C` (stereo not given), the growth inhibition in assay [1] (setting [7]) is 4%; in assay [1] (setting [8]), 61%; in assay [1] (at 50.0 µM), 72.7% (active); in assay [2] (setting [7]), 2%; in assay [2] (setting [8]) it was 71% (active); in assay [2] (at 50.0 µM), 58.1%. For the same molecule, the growth inhibition in assay [3] (setting [7]) is 1%; in assay [3] (setting [8]), 67%; in assay [3] (at 50.0 µM), 82.8% (active); in assay [4] (setting [7]), 16%; in assay [4] (setting [8]) it was 72% (active); in assay [4] (at 50.0 µM) it was 34.2%. In addition, the growth inhibition in assay [5] (setting [7]) was 24%; in assay [5] (setting [8]) it was 97% (active); in assay [5] (at 50.0 µM), 87.3% (active); in assay [6] (setting [7]), 4%; in assay [6] (setting [8]), 87% (active); in assay [6] (at 50.0 µM), 80.5% (active).

As for `C=CCNC(=S)N/N=C(/c1ccccn1)C(C)C`, the growth inhibition is 1% in assay [1] (setting [7]); 40% in assay [1] (setting [8]); 89.8% (active) in assay [1] (at 50.0 µM); -1% in assay [2] (setting [7]); 36% in assay [2] (setting [8]); 98.5% (active) in assay [2] (at 50.0 µM). The growth inhibition in assay [3] (setting [7]) was -2%; in assay [3] (setting [8]) it was 80% (active); in assay [3] (at 50.0 µM) it was 96.9% (active); in assay [4] (setting [7]), -4%; in assay [4] (setting [8]), 28%; in assay [4] (at 50.0 µM), 91.3% (active). Moreover, the growth inhibition in assay [5] (setting [7]) is -2%; in assay [5] (setting [8]), 41%; in assay [5] (at 50.0 µM), 96.3% (active); in assay [6] (setting [7]), -2%; in assay [6] (setting [8]), 69%; in assay [6] (at 50.0 µM) it was 96% (active).

As for `C=CCOC(=O)CC(O)C(=O)OCC=C` (stereo not given), the growth inhibition is -5% in assay [1] (setting [7]); 7% in assay [1] (setting [8]); 0.95% in assay [1] (at 50.0 µM); 4% in assay [2] (setting [7]); -2% in assay [2] (setting [8]); -12.7% in assay [2] (at 50.0 µM). The growth inhibition in assay [3] (setting [7]) is -1%; in assay [3] (setting [8]), 3%; in assay [3] (at 50.0 µM), -29.6%; in assay [4] (setting [7]) it was 1%; in assay [4] (setting [8]), -9%; in assay [4] (at 50.0 µM), 13.8%. The growth inhibition in assay [5] (setting [7]) was 0%; in assay [5] (setting [8]), -8%; in assay [5] (at 50.0 µM), 7.85%; in assay [6] (setting [7]) it was -5%; in assay [6] (setting [8]) it was 13%; in assay [6] (at 50.0 µM), -2.45%.

Turning to `Cc1ccc(N=C(N)Nc2ccc(C)cn2)nc1`, the growth inhibition in assay [1] (setting [7]) was 6%; in assay [1] (setting [8]), 78% (active); in assay [1] (at 50.0 µM), 84.5% (active); in assay [2] (setting [7]), 2%; in assay [2] (setting [8]), 68%; in assay [2] (at 50.0 µM), 77.9% (active). Besides, the growth inhibition in assay [3] (setting [7]) was 4%; in assay [3] (setting [8]) it was 69%; in assay [3] (at 50.0 µM), 44.6%; in assay [4] (setting [7]), 19%; in assay [4] (setting [8]) it was 74% (active); in assay [4] (at 50.0 µM) it was 40%. For the same molecule, the growth inhibition in assay [5] (setting [7]) was -5%; in assay [5] (setting [8]), 70% (active); in assay [5] (at 50.0 µM), 79.3% (active); in assay [6] (setting [7]), 5%; in assay [6] (setting [8]) it was 72% (active); in assay [6] (at 50.0 µM) it was 41.5%.

In the case of `CC(=O)N1C=C2CCC3c4ccccc4NC3C2CC1` (stereo not given), the growth inhibition in assay [1] (setting [7]) is -2%; in assay [1] (setting [8]), 15%; in assay [1] (at 50.0 µM) it was 33.2%; in assay [2] (setting [7]), 1%; in assay [2] (setting [8]), 4%; in assay [2] (at 50.0 µM) it was 4.05%. Also, the growth inhibition is -4% in assay [3] (setting [7]); 13% in assay [3] (setting [8]); 34.5% in assay [3] (at 50.0 µM); -51% in assay [4] (setting [7]); 0% in assay [4] (setting [8]); -29.1% in assay [4] (at 50.0 µM). The growth inhibition is -11% in assay [5] (setting [7]); 47% in assay [5] (setting [8]); -4.6% in assay [5] (at 50.0 µM); -7% in assay [6] (setting [7]); -2% in assay [6] (setting [8]); 19.1% in assay [6] (at 50.0 µM).
